Compounds without any hit were thinned out: in the full panel of roughly 79,000, 15% have a hit. Unmarked numbers belong to inactive results. Activity calls are given as the source filed them. Rule as the data show it: active = growth inhibition above about 70%; inactive = the rest.

The results in this text go back to PubChem BioAssay (NCI).

A short description of experiment [1]: NCI Yeast Anticancer Drug Screen. Data for the rad50 strain (AID 155).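 Also: 0% = growth of vehicle-only cultures of the same strain.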 The conditions noted are these: S. cerevisiae rad50 strain growth inhibition, stronger effect = higher value. Summed up:
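Growth of the mutant yeast was measured after compound exposure and referenced to vehicle-treated cultures.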

Experiment [2] in a line: NCI Yeast Anticancer Drug Screen. Data for the mec2-1 strain (AID 157). Particulars: S. cerevisiae mec2-1 strain, stronger effect = higher value. Summed up: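 Mutant yeast (mec2-1) grown with compound; growth inhibition relative to vehicle control reported.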
Experiment [3] in a line: NCI Yeast Anticancer Drug Screen. Data for the sgs1 mgt1 strain (AID 161).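 Also: 0% = growth of cultures given vehicle only.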 The conditions noted are these: S. cerevisiae sgs1 mgt1 strain, stronger effect = higher value. Summed up:
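This yeast growth screen uses a strain with defined DNA-repair lesions; compound-treated growth is compared with vehicle-treated growth.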

The nature of experiment [4]: NCI Yeast Anticancer Drug Screen. Data for the cln2 rad14 strain (AID 165).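 Also: 0% = growth equal to vehicle treated cultures.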 Particulars: S. cerevisiae cln2 rad14 strain, stronger effect = higher value. A digest of the protocol:
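Readout is yeast growth inhibition versus vehicle-treated controls, using a strain with cln2 and rad14 alterations exposed to compound.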

Experiment [5] can be described thus: NCI Yeast Anticancer Drug Screen. Data for the bub3 strain (AID 167). The conditions noted are these: S. cerevisiae bub3 mutant strain, stronger effect = higher value. A digest of the protocol:
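Whole-cell yeast assay. The mutant strain was incubated with compounds, and growth inhibition was determined by comparison with vehicle-treated cells.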

Experiment [6] in a line: NCI Yeast Anticancer Drug Screen. Data for the mlh1 rad18 strain (AID 175). Particulars: S. cerevisiae mlh1 rad18 strain growth inhibition, stronger effect = higher value. Summed up:
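Genetically defined yeast (DNA repair-deficient) exposed to compounds; growth inhibition determined relative to vehicle.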

The mark [7] stands for this setting: at 5.0 µM (retest, dose inferred, filed as 0.5).
The mark [8] stands for this setting: at 50.0 µM (retest, dose inferred, filed as 5.0).

On to `CC1=CC(=O)C(O)=C/C1=C\C=C\c1ccccc1`, for which the growth inhibition was 15% in experiment [1] (setting [7]); 98% (active) in experiment [1] (setting [8]); 99.2% (active) in experiment [1] (at 50.0 µM); 23% in experiment [2] (setting [7]); 99% (active) in experiment [2] (setting [8]); 99% (active) in experiment [2] (at 50.0 µM). For the same molecule, the growth inhibition is 26% in experiment [3] (setting [7]); 99% (active) in experiment [3] (setting [8]); 49.4% in experiment [3] (at 50.0 µM); 6% in experiment [4] (setting [7]); 97% (active) in experiment [4] (setting [8]); 98.8% (active) in experiment [4] (at 50.0 µM). For the same molecule, the growth inhibition was 11% in experiment [5] (setting [7]); 98% (active) in experiment [5] (setting [8]); 99% (active) in experiment [5] (at 50.0 µM); 50% in experiment [6] (setting [7]); 98% (active) in experiment [6] (setting [8]); 99.2% (active) in experiment [6] (at 50.0 µM).

As to `COC12C=CC(CC1)c1c2c(O)c2ncccc2c1O` (stereo not given), the growth inhibition in experiment [1] (setting [7]) is -4%; in experiment [1] (setting [8]), 67%; in experiment [1] (at 50.0 µM), 78.6% (active); in experiment [2] (setting [7]) it was -3%; in experiment [2] (setting [8]) it was 40%; in experiment [2] (at 50.0 µM), 34.9%. Moreover, the growth inhibition was -5% in experiment [3] (setting [7]); 47% in experiment [3] (setting [8]); 72.5% (active) in experiment [3] (at 50.0 µM); -4% in experiment [4] (setting [7]); 23% in experiment [4] (setting [8]); 21.9% in experiment [4] (at 50.0 µM). The growth inhibition in experiment [5] (setting [7]) was 3%; in experiment [5] (setting [8]), 77% (active); in experiment [5] (at 50.0 µM) it was 90.3% (active); in experiment [6] (setting [7]) it was -6%; in experiment [6] (setting [8]) it was 52%; in experiment [6] (at 50.0 µM), 48.3%.

With `CCCCCCCCCCC[n+]1ccc(C#N)cc1`, the growth inhibition in experiment [1] (setting [7]) is -6%; in experiment [1] (setting [8]) it was 64%; in experiment [1] (at 50.0 µM) it was 91.8% (active); in experiment [2] (setting [7]) it was 10%; in experiment [2] (setting [8]) it was 84% (active); in experiment [2] (at 50.0 µM), 57.7%. Moreover, the growth inhibition in experiment [3] (setting [7]) was 14%; in experiment [3] (setting [8]), 91% (active); in experiment [3] (at 50.0 µM), 92.5% (active); in experiment [4] (setting [7]), 16%; in experiment [4] (setting [8]), 56%; in experiment [4] (at 50.0 µM) it was 76.8% (active). Further, the growth inhibition is -5% in experiment [5] (setting [7]); 75% (active) in experiment [5] (setting [8]); 77.6% (active) in experiment [5] (at 50.0 µM); 10% in experiment [6] (setting [7]); 76% (active) in experiment [6] (setting [8]); 91.6% (active) in experiment [6] (at 50.0 µM).

Consider `Brc1ccc(N=Nc2ccc(-c3ccc[cH-]3)cc2)cc1.[Fe+2].c1cc[cH-]c1`, for which the growth inhibition is 3% in experiment [1] (setting [7]); -3% in experiment [1] (setting [8]); 16.1% in experiment [1] (at 50.0 µM); 4% in experiment [2] (setting [7]); 1% in experiment [2] (setting [8]); 6.65% in experiment [2] (at 50.0 µM). Moreover, the growth inhibition is 7% in experiment [3] (setting [7]); -14% in experiment [3] (setting [8]); 6.3% in experiment [3] (at 50.0 µM); 8% in experiment [4] (setting [7]); 11% in experiment [4] (setting [8]); 5.75% in experiment [4] (at 50.0 µM). Moreover, the growth inhibition was 6% in experiment [5] (setting [7]); 9% in experiment [5] (setting [8]); 45.4% in experiment [5] (at 50.0 µM); -2% in experiment [6] (setting [7]); 1% in experiment [6] (setting [8]); 14.7% in experiment [6] (at 50.0 µM).

In the case of `S=c1[nH]c2c(-c3ccccc3)cccc2s1`, the growth inhibition in experiment [1] (setting [7]) is -4%; in experiment [1] (setting [8]) it was 74% (active); in experiment [1] (at 50.0 µM), 62.1%; in experiment [2] (setting [7]), -6%; in experiment [2] (setting [8]) it was 62%; in experiment [2] (at 50.0 µM) it was 76.9% (active). In addition, the growth inhibition in experiment [3] (setting [7]) is 12%; in experiment [3] (setting [8]) it was 78% (active); in experiment [3] (at 50.0 µM), 86.2% (active); in experiment [4] (setting [7]), -16%; in experiment [4] (setting [8]), 41%; in experiment [4] (at 50.0 µM), 60.5%. Also, the growth inhibition is -20% in experiment [5] (setting [7]); 44% in experiment [5] (setting [8]); 53.8% in experiment [5] (at 50.0 µM); 1% in experiment [6] (setting [7]); 65% in experiment [6] (setting [8]); 87.5% (active) in experiment [6] (at 50.0 µM).

As for `CCCCCCCCCCOC(=O)Nc1ccc(C)c(NC(=O)OCCCCCCCCCC)c1`, the growth inhibition was 0% in experiment [1] (setting [7]); 1% in experiment [1] (setting [8]); 27.4% in experiment [1] (at 50.0 µM); 1% in experiment [2] (setting [7]); -3% in experiment [2] (setting [8]); 13.4% in experiment [2] (at 50.0 µM). Besides, the growth inhibition is 3% in experiment [3] (setting [7]); -13% in experiment [3] (setting [8]); 16.8% in experiment [3] (at 50.0 µM); 2% in experiment [4] (setting [7]); -13% in experiment [4] (setting [8]); 23.1% in experiment [4] (at 50.0 µM). Besides, the growth inhibition in experiment [5] (setting [7]) is 0%; in experiment [5] (setting [8]) it was -1%; in experiment [5] (at 50.0 µM) it was 55.2%; in experiment [6] (setting [7]), -1%; in experiment [6] (setting [8]) it was -3%; in experiment [6] (at 50.0 µM) it was 24.6%.

Regarding `CN(C)C(=O)/C=C/c1c[nH]c(=O)[nH]c1=O`, the growth inhibition in experiment [1] (setting [7]) was -146%; in experiment [1] (setting [8]), -149%; in experiment [1] (at 50.0 µM), -5.65%; in experiment [2] (setting [7]) it was -47%; in experiment [2] (setting [8]), -49%; in experiment [2] (at 50.0 µM), -2.3%. Further, the growth inhibition was -63% in experiment [3] (setting [7]); -68% in experiment [3] (setting [8]); 1.05% in experiment [3] (at 50.0 µM); -58% in experiment [4] (setting [7]); -64% in experiment [4] (setting [8]); 19.1% in experiment [4] (at 50.0 µM). Also, the growth inhibition in experiment [5] (setting [7]) is -73%; in experiment [5] (setting [8]) it was -78%; in experiment [5] (at 50.0 µM), -3.35%; in experiment [6] (setting [7]), -149%; in experiment [6] (setting [8]) it was -119%; in experiment [6] (at 50.0 µM), 2.75%.

For the molecule `C(=C\c1cnnc2ccccc12)/c1ccco1`, the growth inhibition in experiment [1] (setting [7]) is 2%; in experiment [1] (setting [8]), 32%; in experiment [1] (at 50.0 µM), 58.2%; in experiment [2] (setting [7]), 5%; in experiment [2] (setting [8]), 33%; in experiment [2] (at 50.0 µM), 20.4%. In addition, the growth inhibition in experiment [3] (setting [7]) was 6%; in experiment [3] (setting [8]), 39%; in experiment [3] (at 50.0 µM) it was 29.4%; in experiment [4] (setting [7]) it was 2%; in experiment [4] (setting [8]), 31%; in experiment [4] (at 50.0 µM) it was 80.8% (active). Further, the growth inhibition is -2% in experiment [5] (setting [7]); 27% in experiment [5] (setting [8]); 18.8% in experiment [5] (at 50.0 µM); 2% in experiment [6] (setting [7]); 40% in experiment [6] (setting [8]); 39.8% in experiment [6] (at 50.0 µM).

Turning to `COc1ccc2c(c1)N=C(N)n1c(nc3ccccc31)S2`, the growth inhibition in experiment [1] (setting [7]) was -1%; in experiment [1] (setting [8]) it was 51%; in experiment [1] (at 50.0 µM), 60.6%; in experiment [2] (setting [7]) it was -6%; in experiment [2] (setting [8]), 42%; in experiment [2] (at 50.0 µM), 54.6%. Moreover, the growth inhibition was -10% in experiment [3] (setting [7]); 83% (active) in experiment [3] (setting [8]); 74.3% (active) in experiment [3] (at 50.0 µM); -33% in experiment [4] (setting [7]); 34% in experiment [4] (setting [8]); 36.1% in experiment [4] (at 50.0 µM). The growth inhibition in experiment [5] (setting [7]) was -37%; in experiment [5] (setting [8]), 36%; in experiment [5] (at 50.0 µM), 69.7%; in experiment [6] (setting [7]), -14%; in experiment [6] (setting [8]), 57%; in experiment [6] (at 50.0 µM) it was 56.8%.

For `CCCCCCCCCCCC(=O)N(CC)CC`, the growth inhibition is -3% in experiment [1] (setting [7]); 99% (active) in experiment [1] (setting [8]); 99.8% (active) in experiment [1] (at 50.0 µM); 1% in experiment [2] (setting [7]); 99% (active) in experiment [2] (setting [8]); 99.9% (active) in experiment [2] (at 50.0 µM). The growth inhibition was -4% in experiment [3] (setting [7]); 100% (active) in experiment [3] (setting [8]); 99.8% (active) in experiment [3] (at 50.0 µM); -1% in experiment [4] (setting [7]); 99% (active) in experiment [4] (setting [8]); 99% (active) in experiment [4] (at 50.0 µM). For the same molecule, the growth inhibition is 2% in experiment [5] (setting [7]); 100% (active) in experiment [5] (setting [8]); 99.7% (active) in experiment [5] (at 50.0 µM); 14% in experiment [6] (setting [7]); 99% (active) in experiment [6] (setting [8]); 99.8% (active) in experiment [6] (at 50.0 µM).
